# Shown are actives, neighbours in structure and some others; about 0.27% of the full set was active somewhere.
# B2AR arrestin: agonists driving beta-arrestin recruitment to human beta2-adrenergic receptor | Potency, µM (top dose mostly 46.1 µM), for the others: at the top dose activation, usual class: activators | beta-arrestin recruitment to beta2AR, cell-based reporter | 0.02% of 330,000 active | P07550;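 also: 0% = DMSO controls and full agonism = EC100 isoproterenol or metaproterenol; nearly all actives have a fitted effect of over 65% in size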
# Target sequence (P07550 whole entry, looked up): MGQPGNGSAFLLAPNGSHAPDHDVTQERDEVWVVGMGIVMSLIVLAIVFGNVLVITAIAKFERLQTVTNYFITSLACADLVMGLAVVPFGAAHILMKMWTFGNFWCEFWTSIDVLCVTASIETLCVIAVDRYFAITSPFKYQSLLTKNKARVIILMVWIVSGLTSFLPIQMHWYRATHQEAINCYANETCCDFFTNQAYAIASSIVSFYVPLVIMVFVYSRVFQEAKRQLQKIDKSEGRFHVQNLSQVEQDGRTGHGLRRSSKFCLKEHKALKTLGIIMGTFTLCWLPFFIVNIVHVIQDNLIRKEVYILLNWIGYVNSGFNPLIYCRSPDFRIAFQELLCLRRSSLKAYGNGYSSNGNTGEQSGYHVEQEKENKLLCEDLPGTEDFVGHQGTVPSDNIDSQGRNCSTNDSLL
# Tb PFK inh-1: blocks T. brucei phosphofructokinase; O15648; T. brucei PFK, ADP-Glo luminescence; Potency, µM (doses to about 57.5 µM), for the others: at the highest dose activity, negative = inhibition, usual class: inhibitors; 0.17% of 330,000 active; AID 485367;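 also: 0% = uninhibited 1x PFK enzyme wells and -100% = no-enzyme wells; nearly all actives have a fitted effect of over 60% in size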
#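 In TEA buffer at pH 8.0 with 5 mM MgCl2, enzyme (1.25 nM) converted F6P (0.5 mM) and ATP (0.1 mM) for 45 min at room temperature. ADP product was read by luciferase luminescence.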
# BCR signal inh: inhibitors of chronic active B-cell receptor signaling; ABC-DLBCL IkBa-CBG/CBR reporter, luminescence ratio, 4 h; Potency, µM (top dose mostly 46.1 µM), without a hit: top-dose activity change, negative = inhibition, usual class: inhibitors; AID 493014; 0.05% of 340,000 active; active = well fitted inhibition curve with a large enough effect in the signal ratio, with a control signal flat, not every such curve was filed as active; inconclusive = small, poorly fitted or top-dose-only effect, or effect the other way, or a change in a side signal; the % refers to the signal ratio;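 also: plate controls were basal doxycycline-induced cells for no effect and cells given 10 µM MG132 for full effect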
#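 Doxycycline induced both beetle luciferases in TMD8 lymphoma cells; IKK-driven degradation limits the IkappaBalpha-fused green signal, while red luminescence normalises for cell number and nonspecific effects. Compounds tested up to 46 uM, 4 hrs.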
# MBNL1 CUG block: blocks human MBNL1 binding to CUG repeat RNA; Q9NR56; TR-FRET MBNL1-His/biotin-(CUG)12 binding, 665/545 ratio; Potency, µM (highest dose often 57.5 µM), for the others: top-dose activity change, negative = inhibition, actives largely listed as inhibitors; 0.036% of 280,000 active; active = well fitted inhibition curve with a large enough effect in the signal ratio, with a control signal flat, not every such curve was filed as active; inconclusive = small, poorly fitted or top-dose-only effect, or effect the other way, or a change in a side signal; inactive = no such curve, though single readings can be large or run the other way; the % refers to the signal ratio; also: % is scaled to controls: 0 for no effect and ±100 for the full control effect
#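 His-tagged MBNL1 binding to biotinylated (CUG)12 RNA was measured by TR-FRET using terbium anti-His antibody (0.055 ng/ul final) and streptavidin-XL665 (5 nM final). Compounds were titrated 92 nM to 58 uM; 60 min at room temperature.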
# TbPFK ATP: orthogonal confirmation of T. brucei phosphofructokinase inhibitors; shares compounds with Tb PFK inh-1; Tb PFK enzyme, ATP depletion, Kinase-Glo Plus luminescence; Potency, µM (highest dose often 57.5 µM), without a hit: at the highest dose inhibition; 47% of 1,100 active; AID 504636; calls by dose curve; also: nearly all actives have a fitted effect of over 60% in size
# Tb PFK inh-2: validation of T. brucei phosphofructokinase inhibitors; shares compounds with Tb PFK inh-1; purified T. brucei PFK, ADP-Glo luminescence, 45 min; Potency, µM (highest dose often 57.5 µM), without a hit: at the top dose activity change, negative = inhibition, usual class: inhibitors; 41% of 1,100 active;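 also: plate controls were full PFK enzyme control for no effect and no enzyme control for full effect; nearly all actives have a fitted effect of over 60% in size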
# Starred values were filed as active, the others as inactive; u = inconclusive; x = no result shown; [ ] = remark or other dose. Unless noted, calls follow the shape of the dose curve; as a rule, active = well fitted curve in the direction sought with a large enough effect; inconclusive = small, poorly fitted or top-dose-only effect, or another doubt; inactive = no such curve, though single readings can be large; an effect the other way counts as inactive or inconclusive. Potency is read from the fitted curve at half-maximal effect.
SMILES,B2AR arrestin,Tb PFK inh-1,BCR signal inh,MBNL1 CUG block,TbPFK ATP,Tb PFK inh-2
Cc1ccnc2nc(C(=O)OCC(=O)N(Cc3ccccc3)C(C)(C)C)nn12,u,-1.7%,-1.1%,x,x,x
CN1CCN(C(=S)c2ccc(N(C)C)cc2)CC1,0.1%,u,8.2%,-7.6%,12µM*,26.9µM*
NC(=S)Nc1ccc(Cl)cc1Cl,-0.2%,0.6%,-4.3%,x,x,x
O=C(Nc1cccc(Cl)c1)O/N=C\c1ccncc1,-0.8%,-10.7%,u,-13.4%,x,x
Cn1ccc2cc(-c3ccc4ncnc(NCc5cccnc5)c4c3)ccc21,-0.3%,-1.4%,-0.5%,x,x,x
Cc1cc(NS(=O)(=O)c2ccc(NC(=O)Cc3ccc([N+](=O)[O-])cc3)cc2)nc(C)n1,-1.3%,8.49µM*,u,x,3.79µM*,6.01µM*
CCOC(=O)c1c(C)oc2ncnc(Nc3ccc(OC)c(OC)c3)c12,x,x,-8.6%,x,x,x
Nc1n[nH]c(=S)n1/N=C1/C(=O)Nc2ccccc21,0.0%,u,u,u,3.01µM*,9.53µM*
Cc1nc(NC(=O)c2cncc(Br)c2)ccc1Br,0.3%,-4.9%,3.6%,1.2%,x,x
COc1cc(/C=N/NC(=O)NC2CCCCC2)cc(OC)c1O,-0.5%,-2.1%,u,-6.6%,x,x
CCSc1nnc(NC(=O)COc2ccc3ccccc3c2)s1,0.0%,u,0.8%,70.9%,-32.9%,u
C[C@@H]1CN([C@H](C)CO)C(=O)Cc2cc(NC(=O)Nc3ccccc3)ccc2O[C@@H]1CN(C)Cc1ccc2c(c1)OCO2,-0.7%,0.9%,-2.8%,x,x,x
CCCCNC(=O)CCC1N=C2c3ccccc3N=C(SCC(=O)NCCc3ccc(OC)c(OC)c3)N2C1=O (stereo not given),x,x,1.2%,x,x,x
Cc1ccc(S(=O)(=O)N2CCOCC2)cc1C(=O)NC1=NCCS1,-1.3%,-2.2%,-4.3%,x,x,x
CSc1ccc(C(=S)N2CCN(C)CC2)cc1,-0.4%,u,-0.2%,-4.9%,21.3µM*,u
COc1ccc(NCc2ccc([N+](=O)[O-])s2)c(OC)c1,1.6%,-13.5%,u,49.7%,x,x
Nc1nnc(Cc2ccc(Cl)c(Cl)c2)s1,0.1%,19µM*,3.7%,2.7%,7.57µM*,19µM*
COc1ccc(CC(=O)OCC(=O)NC2CC2)cc1,0.2%,23.9µM*,2.3%,x,u,-7.3%
NC(=S)c1cn(C2OC(CO)C(O)C2O)c2ncnc(N)c12 (stereo not given),0.1%,u,u,-8.1%,u,-13.5%
Cc1[nH]nc2c1C(c1cc(Br)cs1)C(C#N)=C(N)O2 (stereo not given),-0.7%,u,u,36.6%[11.5 µM],u,u
CN(C)c1ncnc2c1ncn2C1OC(CO)C(O)C1O (stereo not given),0.1%,-5.2%,-14.5%,-4.9%,x,x
CN1CCN(C(=S)c2ccc(Br)cc2)CC1,-0.9%,u,16.9%,-18.7%,12µM*,13.5µM*
O=C(Nc1ccc2c(c1)OCO2)c1cccc2c1C(=O)N(Cc1cccnc1)C2,0.2%,u,-2.2%,14.8%,u,u
CC(C)C(C(=O)O)N1C(=O)/C(=C/C=C/c2ccco2)SC1=S (stereo not given),-0.6%,u,u,u,8.49µM*,21.3µM*
COc1ccc2[nH]c(=O)cc(C(=O)O)c2c1,-0.2%,-10.8%,4.2%,2.6%,x,x
SMILES,B2AR arrestin,Tb PFK inh-1,BCR signal inh,MBNL1 CUG block,TbPFK ATP,Tb PFK inh-2
CNc1cc(-n2nc(C)cc2-c2ccccc2)ncn1,-0.5%,-1.1%,-4.9%,10.9%,x,x
Cc1[nH]c2ccccc2c1C(=O)CN1C(=O)C(=O)N(Cc2ccco2)C1=O,0.1%,u,11.6%,x,-27.9%,u
Oc1ccc2c3c1O[C@H]1[C@@H](O)CC[C@@]4(O)[C@@H](C2)N(CC2CCC2)CC[C@]314,0.0%,-3.0%,-1.4%,x,x,x
Cc1noc(NS(=O)(=O)c2ccc(NC(=O)Cc3ccc([N+](=O)[O-])cc3)cc2)c1C,0.3%,6.01µM*,0.0%,u,3.38µM*,12µM*
CN(C)c1ccc(/C=N\NC(=O)c2ccc(Cn3cc(Cl)cn3)cc2)cc1,-0.7%,12µM*,-0.6%,52.1%,2.69µM*,3.38µM*
COc1ccc(CCNC(=O)c2cc3c(=O)n4cccc(C)c4nc3n(Cc3ccco3)c2=N)cc1OC,u,u,u,u,-1.6%,0.9%
Cc1oc(=O)c(NC(=O)c2ccc(Cl)cc2)cc1C(=O)c1ccccc1,9.2%,16.9µM*,u,-11.5%,5.5%,-7.5%
CCCOc1ccc(C2C(=O)N(C3CCCCC3)CC(=O)N2CCC2=CCCCC2)cc1OC (stereo not given),x,x,-1.7%,x,x,x
O=C1SC(SCc2ccccc2)=N/C1=C\c1ccc(C(=O)O)cc1,-0.7%,u,u,5.8%,-17.6%,u
O=C(Nc1cnn(Cc2ccc(Cl)c(Cl)c2)c1)C12CC3CC(CC(C3)C1)C2,-1.0%,u,27.6%,8.9%,u,u
Cc1cc(NS(=O)(=O)c2ccc(NC(=O)/C=C/c3ccc(C)o3)cc2)nc(C)n1,-0.1%,u,u,4.2%,-12.3%,u
COc1cccc(-c2ccc(NC(=O)C3CCCN(Cc4cnn(C(C)C)c4)C3)cc2)c1 (stereo not given),-0.4%,-2.5%,u,-6.5%,x,x
Cc1nn(Cc2ccc(F)cc2)c(C)c1NC(=O)c1cc2ncc(Br)cn2n1,-0.5%,23.9µM*,-18.0%,u,10.7µM*,23.9µM*
O=C1Nc2ccccc2C1=Nc1ccc(F)cc1,-0.6%,-1.4%,-3.5%,u,x,x
O=S(=O)(Nc1cc(S(=O)(=O)N2CCOCC2)ccc1O)c1ccc2c(c1)OCCCO2,-0.1%,u,5.5%,x,12µM*,15.1µM*
O=C(Nc1ccc(Cl)cc1)c1nc[nH]c1C(=O)NCCCNC(=O)c1[nH]cnc1C(=O)Nc1ccc(Cl)cc1,0.1%,8.9%,6.5%,x,x,x
CCC1(CC)NC(=O)N(CC(=O)OCC(=O)Nc2ccc(OC(F)(F)F)cc2)C1=O,-0.2%,0.0%,3.6%,x,x,x
COc1cccc(CNC(=O)COC(=O)CCS(=O)(=O)c2ccc(C)cc2)c1,-0.4%,-5.3%,1.0%,x,x,x
O=C(NC1CC(=O)N(c2ccccc2)C1)c1ccc(S(=O)(=O)N2CCCCC2)cc1 (stereo not given),x,x,4.7%,x,x,x
Nc1ncccc1OCc1ccc(Cl)c(Cl)c1,-0.5%,13.5µM*,u,-11.7%,5.36µM*,16.9µM*
S=c1nc2ccccc2c2nc(-c3ccccc3Cl)[nH]n12,-0.1%,-1.4%,u,158.7%,x,x
O=C(Nc1ccc(Cl)c(Cl)c1)O/N=C/c1ccncc1,-0.7%,8.49µM*,u,x,u,u
Cc1nn(Cc2ccc(Cl)c(Cl)c2)c(C)c1NC(=O)c1cc(CC(C)C)on1,-1.0%,30.1µM*,-15.2%,-5.0%,10.7µM*,12µM*

# Compound activity from PubChem.
